Sampled rows, rich in hits. Any-hit rate of the full collection: about 2.9%.
EPAC2 antag = human EPAC2 antagonism, validation | Q8WZA2 | Potency, µM (highest dose often 112 µM), hits mostly inhibitors | hit rate 1.7% among 16,000 | EPAC2 Rap1B BODIPY-GDP exchange, fluorescence | AID 1645886; note: nearly all actives have a fitted effect of over 40% in size
Target sequence (Q8WZA2 whole entry, looked up): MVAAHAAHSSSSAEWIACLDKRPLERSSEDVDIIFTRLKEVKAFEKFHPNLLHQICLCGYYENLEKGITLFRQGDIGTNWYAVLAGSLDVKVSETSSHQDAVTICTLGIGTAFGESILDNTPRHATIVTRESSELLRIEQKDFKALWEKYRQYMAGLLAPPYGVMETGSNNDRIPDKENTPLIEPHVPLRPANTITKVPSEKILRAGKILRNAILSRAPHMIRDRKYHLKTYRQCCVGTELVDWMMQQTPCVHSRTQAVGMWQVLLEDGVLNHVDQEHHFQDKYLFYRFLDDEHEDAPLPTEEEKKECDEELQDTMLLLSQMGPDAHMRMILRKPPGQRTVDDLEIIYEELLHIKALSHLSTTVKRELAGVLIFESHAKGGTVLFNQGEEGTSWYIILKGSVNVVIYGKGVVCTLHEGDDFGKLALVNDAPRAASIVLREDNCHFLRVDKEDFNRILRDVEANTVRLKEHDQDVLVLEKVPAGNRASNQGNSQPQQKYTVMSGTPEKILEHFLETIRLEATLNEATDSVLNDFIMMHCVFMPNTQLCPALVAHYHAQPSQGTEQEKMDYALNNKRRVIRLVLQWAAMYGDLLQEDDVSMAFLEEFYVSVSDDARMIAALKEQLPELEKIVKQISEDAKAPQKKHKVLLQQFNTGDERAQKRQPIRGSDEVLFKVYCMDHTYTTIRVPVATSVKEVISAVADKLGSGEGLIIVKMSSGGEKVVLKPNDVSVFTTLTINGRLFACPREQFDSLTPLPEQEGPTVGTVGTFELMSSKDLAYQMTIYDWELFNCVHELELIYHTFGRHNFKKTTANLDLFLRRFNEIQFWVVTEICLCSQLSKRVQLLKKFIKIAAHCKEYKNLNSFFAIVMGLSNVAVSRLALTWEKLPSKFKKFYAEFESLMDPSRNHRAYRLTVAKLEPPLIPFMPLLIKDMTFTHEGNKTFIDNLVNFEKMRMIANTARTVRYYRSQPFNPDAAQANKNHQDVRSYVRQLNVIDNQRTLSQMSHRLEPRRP
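Normalized against a 6.5 mM cAMP agonist control, compounds were tested on 100 nM EPAC2 exchanging Rap1B-bound BODIPY-GDP (250 nM) for 50 uM GDP. Fluorescence drop (ex 480, em 540 nm) was tracked at room temperature over 30 min at 5-min intervals.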
EPAC1 agonist = human EPAC1 agonism, validation; O95398; EPAC1 Rap1b BODIPY-GDP exchange, fluorescence; Potency, µM, actives largely listed as activators; hit rate 1% among 16,000; AID 1645883; note: nearly all actives have a fitted effect of over 70% in size
A number is an active result; - = inactive; ? = inconclusive; ! = repeats disagree. Calls come from the whole dose curve; as a rule, active = well fitted curve in the direction sought with a large enough effect; inconclusive = small, poorly fitted or top-dose-only effect, or another doubt; inactive = no such curve, though single readings can be large; an effect the other way counts as inactive or inconclusive.

SMILES | EPAC2 antag | EPAC1 agonist
O=C(c1ccncc1)N1CCC2(CC1)CN(c1cccc(-c3ccccc3)c1)C2 | - | ?
CC(=O)N[C@@H]([C@@H](O)[C@H](O)[C@H](O)CO)[C@@H](O)CC(=O)C(=O)O | - | -
C[C@@]12C(=O)OC(=O)[C@@]1(C)C1CCC2O1 | - | -
COC(=O)C1CCCCN1Cc1nc(N2CCCN(C(C)=O)CC2)c2ccccc2n1 (centres undefined) | - | -
CC(C)Cc1cc(C(=O)NCC2Cc3cc(F)cc(-c4ccccn4)c3O2)no1 (centres undefined) | - | -
Cc1ccccc1-c1ccc2ncnc(N(C)Cc3ccco3)c2c1 | 20µM | 100µM
O=C(c1cnccn1)N1CCC[C@@]2(CCN(c3ccccc3)C2)C1 | - | -
COc1ccc(SC[C@H](C)CN2CC[C@H](C)CCC2=O)cc1 | 50.1µM | -
COc1ccc(OC)c(/C=C/c2nc3ccccc3nc2C)c1 | ? | 100µM
COc1cc([C@@H]2c3cc4c(cc3C(O[C@@H]3O[C@@H]5CO[C@@H](C)O[C@H]5[C@H](O)[C@H]3O)C3COC(=O)[C@@H]32)OCO4)cc(OC)c1OP(=O)(O)O (some centres undefined) | - | -
CC1(C)C(OC(=O)CCC(=O)O)CC[C@]2(C)C1CC[C@@]1(C)C2C(=O)C=C2[C@@H]3C[C@@](C)(C(=O)O)CC[C@]3(C)CCC21C (some centres undefined) | 4µM | ?
COc1cc2c(cc1OC)C(=O)N(C)CC2 | - | -
C=CC(C)(C)c1[nH]c2ccccc2c1C1=C(O)C(=O)C(c2c[nH]c3c(CC=C(C)C)cccc23)=C(O)C1=O | 45µM | -
CN(C)c1ccc(/C=C/c2ccnc3c(-c4ccccc4)cccc23)cc1 | - | ?
CC1=C(/C=C/C(C)=C/C=C/C(C)=C/C=C/C=C(C)/C=C/C=C(C)/C=C/C2=C(C)C[C@@H](O)CC2(C)C)C(C)(C)C[C@H](O)C1 | - | -
OC1(c2cccnc2)CCN(Cc2ccc3c(c2)CN(Cc2cc4ccccc4s2)CCO3)CC1 | - | ?
CN1[C@@H]2CCC[C@@H]1CC(NC(=O)c1nn(C)c3ccccc13)C2 (some centres undefined) | - | -
COc1ccc2ccc(=O)oc2c1CC=C(C)C | ? | -
COc1ccc(C(=O)N2CCC3(CCN(Cc4cc(C(F)(F)F)cc(C(F)(F)F)c4)CC3)CC2)cc1 | 28µM | -
CC(NC(=O)c1cc(F)ccc1F)c1nnc2n1CCN(Cc1ccc(-c3ccccc3)cc1)CC2 (centres undefined) | - | -
C[C@]12CCC(=O)C=C1[C@@H]1C[C@@H]1[C@H]1[C@@H]3[C@@H]4C[C@@H]4[C@@]4(CCC(=O)O4)[C@@]3(C)CC[C@@H]12 | - | -
COc1ccc(CN2CCOc3ccc(CN4CCN(CCO)CC4)cc3C2)c2ccccc12 | - | -
O=C(C1CC12CCN(Cc1cccc3cccnc13)CC2)N1CCN(Cc2cccs2)CC1 (centres undefined) | - | -
C[C@H]1C[C@H]2[C@@H]3CCC4=CC(=O)C=C[C@]4(C)[C@@]3(F)[C@@H](O)C[C@]2(C)[C@@]1(O)C(=O)CCl | ? | -
CC[C@@H]1/C=C(\C)C[C@H](C)C[C@H](OC)[C@H]2O[C@@](O)(C(=O)C(=O)N3CCCC[C@H]3C(=O)O[C@H](/C(C)=C/[C@@H]3CC[C@@H](Cl)[C@H](OC)C3)[C@H](C)[C@@H](O)CC1=O)[C@H](C)C[C@@H]2OC | - | -
SMILES | EPAC2 antag | EPAC1 agonist
C=C1C[C@@]23C[C@@]1(O)CCC2[C@@]12C=CC(O)[C@](C)(C(=O)O1)C2C3C(=O)O (some centres undefined) | - | ?
CCCC[C@@]1(C2CCCC2)Cc2cc(OCC(=O)O)c(Cl)c(Cl)c2C1=O | 14.1µM | -
CCCCN(CCCC)c1ccc(/C=C/c2ccnc3ccccc23)cc1 | - | 112µM
Cc1cccc2cc(CNCCCN3CCCC3=O)c(N3CCN4CCCC4C3)nc12 (centres undefined) | - | -
COc1ccc(CNc2nc(-c3ccc4c(c3)OCO4)nc3ccccc23)c(OC)c1 | - | 112µM
COCC(=O)N1CCC2(CCN(Cc3cc(C(F)(F)F)cc(C(F)(F)F)c3)CC2)CC1 | - | -
O=C(Nc1cc(C(=O)Nc2ccc(S(=O)(=O)O)cc2S(=O)(=O)O)cc(C(=O)Nc2ccc(S(=O)(=O)O)cc2S(=O)(=O)O)c1)Nc1cc(C(=O)Nc2ccc(S(=O)(=O)O)cc2S(=O)(=O)O)cc(C(=O)Nc2ccc(S(=O)(=O)O)cc2S(=O)(=O)O)c1 | - | ?
CC(=O)[C@]1(O)Cc2c(O)c3c(c(O)c2[C@@H](O[C@H]2C[C@H](N)[C@H](O)[C@H](C)O2)C1)C(=O)c1c(O)cccc1C3=O | - | 112µM
Cc1ccccc1C(=O)N1CC/C(=N\OS(=O)(=O)O)c2ccc(Cl)cc21 | - | -
CC(C)N1CCN(c2ccc(OC[C@H]3CO[C@](Cn4cncn4)(c4ccc(Cl)cc4Cl)O3)cc2)CC1 | - | -
CC1=C(C(=O)OC(C)C)[C@@H](c2cccc3nonc23)C([N+](=O)[O-])=C(C)N1 | - | -
c1cncc(CNc2ccnc(-c3cccnc3)n2)c1 | - | -
COCc1ccc(CN2CCOc3c(cc(-c4ccc(SC)cc4)cc3OC)C2)o1 | - | -
COC(=O)[C@]12CCC(C)(C)C[C@@H]1[C@@H]1C(=O)C=C3[C@@]4(C)C=C(C#N)C(=O)C(C)(C)[C@@H]4CC[C@@]3(C)[C@]1(C)CC2 | ? | -
COc1cc2c(cc1O)CCN[C@]21CS[C@@H]2c3c(OC(C)=O)c(C)c4c(c3[C@H](COC1=O)N1[C@@H]2[C@H]2c3c(cc(C)c(OC)c3O)C[C@@H]([C@@H]1O)N2C)OCO4 | - | -
COc1cccc(-c2nc(NCc3ccc(OC)cc3OC)c3ccccc3n2)c1 | - | ?
Cc1occc1C(=O)Nc1cccc(-c2nc(CNC(=O)c3cccc(C#CC(C)(C)O)c3)c(C)o2)c1 | - | -
C[C@@H]1CN(Cc2ccc3c(c2)CN(Cc2coc4ccccc4c2=O)CCO3)C[C@H](C)O1 | - | -
CN(C)c1ccc(/C=C/c2ccnc3c(Cl)cccc23)cc1 | - | 112µM
CCOC(=O)N1CCN(Cc2ccc3c(c2)CN(C(=O)c2ccc4ncccc4c2)CCO3)CC1 | - | -
CCCCCCCCCCC/C=C\C(C)(C)/C=C\CCCC(=O)O | 35.5µM! | -
COc1cccc(-c2nc3cc(SC)ccc3cc2CN(C(=O)c2sccc2C)C2CC2)c1 | 39.8µM | ?
CC(CN1c2ccccc2Sc2ccc(S(=O)(=O)N(C)C)cc21)N(C)C (centres undefined) | - | -
Cc1cccc(CNc2nc(-c3ccc4c(c3)OCO4)nc3ccccc23)c1 | ? | 112µM

Assay outcomes (PubChem BioAssay)
